# Test results reported in PubChem BioAssay AID1159580 (chemical genetic matrix, 2015).
# Among all 5,500 compounds or so, about 2,000 (36%) were called active. Another 18% or so got no clear call; they are omitted. This is one part of the list. A number with no mark means an inactive call. Cut-off read from the data, not from the text of the source: active = normalized growth mostly below about 0.91 (no sharp cut-off); inconclusive = no clear call, values can overlap the other calls; inactive = mostly above about 0.92.
# Assay: chemical genetic growth profiling, strain panel (AID 1159580);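 note: tested at 20 µM; growth read once vehicle control cultures reached saturation at 30 °C; 1 = growth at the plate median or of vehicle wells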
# Details: S. cerevisiae deletion strains, growth OD
# [1] = locus YAL013W, strain DEP1, stronger effect = lower value
# [2] = locus YBR229C, strain ROT2, stronger effect = lower value
# [3] = locus YDL101C, strain DUN1, stronger effect = lower value
# [4] = locus YDR150W, strain NUM1, stronger effect = lower value
# [5] = locus YEL061C, strain CIN8, stronger effect = lower value
# [6] = locus YGR078C, strain PAC10, stronger effect = lower value
# [7] = locus YHR030C, strain SLT2, stronger effect = lower value
# [8] = locus YHR087W, strain rtc3, stronger effect = lower value
# [9] = locus YJR043C, strain POL32, stronger effect = lower value
# [10] = locus YJR075W, strain HOC1, stronger effect = lower value
# [11] = locus YLR039C, strain RIC1, stronger effect = lower value
# [12] = locus YLR058C, strain SHM2 (second series), stronger effect = lower value
# [13] = locus YLR085C, strain ARP6, stronger effect = lower value
# [14] = locus YLR262C, strain YPT6, stronger effect = lower value
# [15] = locus YML094W, strain GIM5, stronger effect = lower value
# [16] = locus YMR219W, strain ESC1, stronger effect = lower value
# [17] = locus YMR263W, strain SAP30, stronger effect = lower value
# [18] = locus YNL153C, strain GIM3, stronger effect = lower value
# [19] = locus YNL298W, strain CLA4 (second series), stronger effect = lower value
# [20] = locus YNL322C, strain KRE1, stronger effect = lower value
# [21] = locus YNR030W, strain Alg12, stronger effect = lower value
# [22] = locus YPL055C, strain LGE1, stronger effect = lower value
# [23] = locus YPL241C, strain CIN2, stronger effect = lower value
# [24] = locus YPR135W, strain CTF4, stronger effect = lower value
smiles,measurement,setting,value
CCCCCCCCCCCCSc1nnc(N)s1,normalized growth,[1],1.01
same,normalized growth,[2],0.994
same,normalized growth,[3],1.05
same,normalized growth,[4],1.01
same,normalized growth,[5],1
same,normalized growth,[6],0.999
same,normalized growth,"locus YGR229C, strain SMI1, stronger effect = lower value",0.977
same,normalized growth,[7],0.964
same,normalized growth,[8],1.02
same,normalized growth,"locus YJL187C, strain SWE1, stronger effect = lower value",0.995
same,normalized growth,[9],0.984
same,normalized growth,[10],1.01
same,normalized growth,[11],0.981
same,normalized growth,[12],0.991
same,normalized growth,[13],0.953
same,normalized growth,[14],1
same,normalized growth,[15],1.12
same,normalized growth,[16],0.996
same,normalized growth,[17],0.968
same,normalized growth,"locus YMR307W, strain GAS1, stronger effect = lower value",0.933
same,normalized growth,[18],1.02
same,normalized growth,[19],0.976
same,normalized growth,[20],0.983
same,normalized growth,[21],1.02
same,normalized growth,[22],1.02
same,normalized growth,[23],0.978
same,normalized growth,[24],1.21
CC(C)/C(=N/OC(=O)c1ccc([N+](=O)[O-])cc1)c1ccccc1,normalized growth,"locus YAR019C, strain CDC15, stronger effect = lower value",0.974
same,normalized growth,"locus YBL105C, strain PKC1, stronger effect = lower value",0.965
same,normalized growth,"locus YBR136W, strain MEC1, stronger effect = lower value",0.967
same,normalized growth,"locus YBR160W, strain CDC28, stronger effect = lower value",0.957
same,normalized growth,"locus YDL017W, strain CDC7, stronger effect = lower value",0.963
same,normalized growth,"locus YDL028C, strain MPS1, stronger effect = lower value",0.955
same,normalized growth,[3],0.952
same,normalized growth,"locus YDL108W, strain KIN28, stronger effect = lower value",0.962
same,normalized growth,"locus YDL214C, strain PRR2, stronger effect = lower value",0.148 (active)
same,normalized growth,"locus YDR052C, strain DBF4, stronger effect = lower value",0.979
same,normalized growth,"locus YDR054C, strain cdc34, stronger effect = lower value",0.955
same,normalized growth,"locus YDR226W, strain ADK1, stronger effect = lower value",0.949
same,normalized growth,"locus YER123W, strain YCK3, stronger effect = lower value",0.909
same,normalized growth,"locus YFR003C, strain YPI1, stronger effect = lower value",0.96
same,normalized growth,"locus YGR040W, strain KSS1, stronger effect = lower value",0.231 (active)
same,normalized growth,"locus YGR052W, strain FMP48, stronger effect = lower value",0.814
same,normalized growth,"locus YGR092W, strain DBF2, stronger effect = lower value",0.843
same,normalized growth,[7],0.337 (active)
same,normalized growth,"locus YIL147C, strain SLN1, stronger effect = lower value",0.96
same,normalized growth,"locus YJL095W, strain BCK1, stronger effect = lower value",0.745
same,normalized growth,"locus YJL128C, strain PBS2, stronger effect = lower value",0.943
same,normalized growth,"locus YJR016C, strain ILV3, stronger effect = lower value",0.957
same,normalized growth,"locus YJR066W, strain TOR1 (second series), stronger effect = lower value",0.137 (active)
same,normalized growth,"locus YJR066W, strain TOR1, stronger effect = lower value",0.769
same,normalized growth,"locus YKL048C, strain ELM1, stronger effect = lower value",0.991
same,normalized growth,"locus YKL067W, strain YNK1, stronger effect = lower value",0.911
same,normalized growth,"locus YKL101W, strain HSL1, stronger effect = lower value",0.242 (active)
same,normalized growth,"locus YKL203C, strain TOR2, stronger effect = lower value",0.802
same,normalized growth,"locus YLR113W, strain HOG1, stronger effect = lower value",0.604 (active)
same,normalized growth,"locus YLR133W, strain CKI1, stronger effect = lower value",0.175 (active)
same,normalized growth,"locus YLR403W, strain SFP1, stronger effect = lower value",0.0636 (active)
same,normalized growth,"locus YML070W, strain DAK1, stronger effect = lower value",0.909
same,normalized growth,"locus YMR001C, strain CDC5, stronger effect = lower value",0.384 (active)
same,normalized growth,"locus YMR205C, strain PFK2 (second series), stronger effect = lower value",0.126 (active)
same,normalized growth,"locus YNL006W, strain LST8, stronger effect = lower value",0.507 (active)
same,normalized growth,"locus YNL020C, strain ARK1, stronger effect = lower value",0.174 (active)
same,normalized growth,"locus YNL161W, strain CBK1, stronger effect = lower value",0.378 (active)
same,normalized growth,"locus YNL183C, strain NPR1, stronger effect = lower value",0.595
same,normalized growth,"locus YNL207W, strain RIO2, stronger effect = lower value",0.955
same,normalized growth,"locus YOR119C, strain RIO1, stronger effect = lower value",0.814
same,normalized growth,"locus YOR329C, strain SCD5, stronger effect = lower value",0.637 (active)
same,normalized growth,"locus YPL153C, strain RAD53, stronger effect = lower value",0.671
same,normalized growth,"locus YPL209C, strain IPL1, stronger effect = lower value",0.966
same,normalized growth,"locus YPL256C, strain CLN2, stronger effect = lower value",0.582 (active)
same,normalized growth,"locus YPR106W, strain ISR1, stronger effect = lower value",0.978
same,normalized growth,"locus YPR111W, strain DBF20, stronger effect = lower value",0.972
same,normalized growth,"strain NNK1, stronger effect = lower value",0.97
NC(=NS(=O)(=O)c1cc(Cl)c(Oc2ccc([N+](=O)[O-])cc2Cl)c(Cl)c1)c1cccnc1,normalized growth,[1],1
same,normalized growth,[2],0.993
same,normalized growth,[3],0.976
same,normalized growth,[4],0.948
same,normalized growth,[5],1.01
same,normalized growth,[6],1
same,normalized growth,[7],0.924
same,normalized growth,[8],1.01
same,normalized growth,[9],1
same,normalized growth,[10],0.992
same,normalized growth,[11],1.09
same,normalized growth,[12],1.01
same,normalized growth,[13],1.05
same,normalized growth,[14],1.09
same,normalized growth,[15],1.01
same,normalized growth,[16],0.997
same,normalized growth,[17],0.95
same,normalized growth,"locus YNL128W, strain TEP1, stronger effect = lower value",1.02
same,normalized growth,[18],0.992
same,normalized growth,[19],1.02
same,normalized growth,[20],1.01
same,normalized growth,[21],1.01
same,normalized growth,[22],0.912
same,normalized growth,[23],1.01
same,normalized growth,[24],0.96
